# From PubChem BioAssay
# Hits are enriched below; roughly 21% of the tested compounds scored in any of these assays.
# Pf growth 96h: Primary qHTS for delayed death inhibitors of the malarial parasite plastid, 96 hour incubation. P. falciparum luciferase reporter growth, 96 h. Potency, µM (series often up to 28.7 µM), actives largely listed as inhibitors. 320,000 tested, 6.9% active. AID 504834, 2011
#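 Plates of compound plus infected erythrocytes (2% hematocrit, 0.05% parasitemia final) incubate 96 hours, 37 C, 5% CO2. Detection reagent added; reduced luminescence from the parasites' luciferase reporter flags inhibition.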
# HCMV antiviral: qHTS Assay for inhibitors of the human cytomegalovirus (HCMV); HFF cells, HCMV-luciferase reporter, 72 h; active compounds read low; activity change, negative = inhibition, % at 57.5 µM; 410,000 tested, 4.5% active; in the data active means activity change below about -60%; inconclusive means no clear call, values can overlap the other calls; inactive means above about -39%
#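 Cell-based, HFFs, 1000 cells/well, 16 h 37C; cpds in DMSO + HCMV-luc, MOI 1 PFU/cell; 72 h 37C; OneGlo luminescence after 5 min RT; norm. to buffer vs Salinomycin 10uM.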
# CHX counter: Cycloheximide Counterscreen for Small Molecule Inhibitors of Shiga Toxin | cell reporter, cycloheximide protein synthesis inhibition counterscreen | max response, % | 300,000 tested, 12% active; in the data active means max response mostly above about 13%, no sharp cut-off; inactive means mostly below about 14%; further: read at 38.3 µM for the half of the compounds with a filed dose
# HCV inhibitor: qHTS Assay for Inhibitors of Hepatitis C Virus (HCV); 340,000 tested, 3.4% active; Huh7.5.1 HCVcc-Cre infection, luciferase reporter, 44 h; Potency, µM (highest dose often 41.8 µM), most hits filed as inhibitors; AID 651820, 2012
#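 1,000 cells/well; 4 h culture; + compound; + HCVcc-Cre (~0.5 moi); 44 h; luciferase substrate, RT 15 min; read 15 sec.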
# Shiga toxin inh: A qHTS for Small Molecule Inhibitors of Shiga Toxin; Vero cells, Shiga toxin protein synthesis inhibition reporter; inhibition, % at 38.7 µM; 290,000 tested, 9.2% active; AID 2315, 2010; in the data active means inhibition mostly above about 28%, no sharp cut-off; inactive means mostly below about 43%
# Pf growth 48h: Primary qHTS for delayed death inhibitors of the malarial parasite plastid, 48 hour incubation | P. falciparum luciferase growth in erythrocytes, 48 h | Potency, µM (doses to about 28.7 µM), usual class: inhibitors | 310,000 tested, 5.9% active | AID 504832, 2011
#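 Cell-based growth assay: transgenic P. falciparum expressing firefly luciferase, cultured in red cells within RPMI 1640 containing 0.5% w/v Albumax, 24 mM bicarbonate and gentamycin. A drop in luciferase activity indicates inhibition.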
# Hits are given with their value; - = inactive; ? = inconclusive; . = no result given; [ ] = another dose, or the depositor's remark. Unless noted, the call rests on the fitted dose curve; in most records, active means well fitted inhibition curve with a large enough effect; inconclusive means small, poorly fitted or top-dose-only effect, or another doubt; inactive means no such curve, though single readings can be large or run the other way.
SMILES,Pf growth 96h,HCMV antiviral,CHX counter,HCV inhibitor,Shiga toxin inh,Pf growth 48h
COc1ccc(NC2=NCCC2)cc1,-,-,-,-,-,?
O=C(c1c(F)cccc1F)N(C1CCCCC1)C1CCCCC1,-,-,-,-,-,10.4µM
COc1ccc(C2C(=O)N(C3CCCCCC3)CC(=O)N2CCc2ccccc2)cc1 (centres undefined),.,-,.,.,.,.
CCN(CCn1cccn1)C(=O)c1cc(COc2c(F)cccc2F)on1,?,-,-,-,-,-
Nc1nc(CN2CCCCCC2)nc(Nc2ccccc2)n1,?,-,-,-,-,-
CCN(CC)CCCN1C(=O)C(=O)/C(=C(/O)c2ccc3c(c2)OCCO3)C1c1ccco1 (centres undefined),-[5.75 µM],-,46,-,-,-
CCC(c1nnnn1C1CCCCC1)N(Cc1ccco1)Cc1cc2ccc(OC)cc2[nH]c1=O (centres undefined),-,?,-,3.5µM,-,7.4µM
O=C(Nc1ccc(Cl)c(S(=O)(=O)N2CCOCC2)c1)c1ccc(OCC2CCCO2)cc1 (centres undefined),4.1µM,.,-,?,-,12µM
CCCN(CC(=O)Nc1ccccc1C)C(=O)C1CCN(S(=O)(=O)c2ccc(C)c(C)c2)CC1,.,-61,.,.,.,.
CCOC(=O)c1ccccc1NC(=O)c1cn(-c2ccc(OC)cc2)c(=O)c2ccccc12,2.9µM,?,-,-,-,?
O=C(CCCn1c(=O)[nH]c2cc(Cl)ccc2c1=O)NC1CCCCCCC1,?,-,-,-,-,-
Fc1ccc(-c2cc(-c3nc(-c4cccc(Cl)c4)no3)[nH]n2)cc1,.,-,.,.,.,.
O=C(O)CN1C(=O)/C(=C\c2cccc(OCc3ccc(Cl)cc3Cl)c2)SC1=S,?,-,22,-,68,-
O=C1C=C(N2CCN(C(=O)c3ccccc3)CC2)C2(CCCCC2)O1,-,-77.4,-,-,-,-
c1ccc(-c2csc3ncn4nnnc4c23)cc1,.,-100,-,-,-,-
Cc1ccc(S(=O)(=O)N(C)C)cc1NC(=O)C(C)Sc1ccccc1 (centres undefined),?,-,-,-,-,-
CCn1c(C)nc2cc(C(=O)NNC(=S)Nc3ccccc3)ccc21,-,?,31.8,-,70.7,-
CCCN1C(=O)c2cc(C(=O)Nc3ccccc3C)ccc2C1Nc1ccccc1C (centres undefined),?,-,-,-,-,?
O=c1c(-c2ccc3c(c2)OCCO3)coc2cc(O)cc(O)c12,-,-,37,-,73,-
COC(C(=O)Nc1ccc(Br)cc1F)c1ccccc1 (centres undefined),-,-,-,-,-,-
Cc1cc(C)cc(C(=O)N(C)C2CCCN(Cc3ccccc3F)C2)c1 (centres undefined),?,-,-,13µM,-,?
CC(CC(C#N)(c1ccccc1)c1ccccc1)N(C)C (centres undefined),.,-,.,-,.,.
CCCCNC(=O)CCCN1C(=O)CCn2nc(-c3cccn3C)cc21,.,-,.,.,.,.
COc1ccc(-c2sc3cc(OC)c(OC)cc3c2C#CC2(O)CCCCC2)cc1,?,-,.,15.8µM,.,?
C=CCNC(=O)/C(=C/c1cn(-c2ccccc2)nc1-c1cccc([N+](=O)[O-])c1)NC(=O)c1ccccc1,4.1µM,-,-,-,-,?
SMILES,Pf growth 96h,HCMV antiviral,CHX counter,HCV inhibitor,Shiga toxin inh,Pf growth 48h
CCOc1ccc2nc(NC(NC(=O)CC)(C(=O)OC)C(F)(F)F)sc2c1 (centres undefined),-,-,-,-,-,-
COc1ccc(-c2c(C)nc3c(-c4ccccn4)cnn3c2N)cc1,-,-,59.5,?,96.3,-
N/C(=N\OC(=O)c1ccc(Cl)cc1)c1nonc1N,-,-,44,-,78,-
Cc1ccc2c(c1)c(=O)c1ccccc1n2CCCC(=O)Nc1ccc(F)cc1F,.,-,.,.,.,.
COc1ccc(CC(=O)NCc2nc3cccnc3n2Cc2ccc(C)cc2)cc1OC,.,-,.,.,.,.
O=C(Nc1cccnc1Cl)C1CCCN(c2ncnc3c2nc2n3CCCCC2)C1 (centres undefined),12µM,-,-,-,-,-
O=S(=O)(NCc1ccccc1Br)c1cccs1,?,-,11,-,-,-
Cn1c(=O)[nH]c(=O)c2c1nc(N1CCOCC1)n2CCN1CCOCC1,-,-,-,-,-,1.9µM
C=CCn1c(C2CC2)n[nH]c1=S,-,-,-,-,-,-
CCOC(=O)C1CCCN(S(=O)(=O)c2cc(C(=O)OC)n(C)c2)C1 (centres undefined),-,-60,-,6.3µM,-,-
C[C@H](CO)N1C[C@H](C)[C@@H](CN(C)C(=O)Nc2ccc3c(c2)OCO3)Oc2ccc(NS(=O)(=O)c3cn(C)cn3)cc2C1=O,.,-,.,-,.,.
c1csc(-c2nn3c(-c4ccncc4)nnc3s2)c1,?,.,-,.,-,-
CCOc1cc2[nH]c(=O)n(CCCCCC(=O)NCc3ccco3)c(=O)c2cc1OCC,.,-,-,?,-,.
O=C(OC(c1ccccc1)c1nccc2ccccc12)c1cc([N+](=O)[O-])cc([N+](=O)[O-])c1 (centres undefined),10µM,-,-,?,-,-
O=C(O)C(c1ccccc1)C(c1ccccc1)c1ccccc1 (centres undefined),?,-,-,-,-,-
Cc1cccc(C(=O)N2CCc3cc(-c4nc(NC(=O)CN5CCCC5)sc4C)ccc32)c1,-,-,-,12.6µM,-,?
CCC(=O)N1[C@@H]2c3ccc(C4=CCCCC4)c(=O)n3C[C@H]1[C@H](CO)[C@H]2C(=O)N[C@@H](C)c1ccccc1,.,-,.,.,.,.
